Assay outcomes from PubChem.
Pf growth 96h: P. falciparum growth inhibition at 96 hours; P. falciparum luciferase reporter growth, 96 h; Potency, µM (top dose mostly 28.7 µM), inactives show at the highest dose activity change, negative = inhibition, actives largely listed as inhibitors; 320,000 compounds, 6.9% hits; also: potency is read from the fitted curve at half-maximal effect; % is scaled to controls: 0 for no effect and ±100 for the full control effect
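Luminescence readout: decreased luciferase signal marks inhibited growth of reporter-expressing P. falciparum in infected red cells (2% hematocrit, 0.05% parasitemia final), exposed to compound two generations (96 h, 37 C, 5% CO2).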
NS1 inh: inhibitors of influenza NS1 protein function. Potency, µM (series often up to 46.1 µM), for the others: at the top dose activity, positive = more growth. 270,000 compounds, 0.4% hits. AID 2326; calls by dose curve; also: potency is read from the fitted curve at half-maximal effect; actives are rising curves; nearly all actives have a fitted effect of over 50% in size
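S. cerevisiae expressing influenza A NS1, grown in glucose, washed, then diluted 1:100 into pH 6.0 -URA galactose medium with 23 nl compound. Growth recovery read as OD600; NS1-free strain serves as control.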
Sm TGR inh: inhibitors of Schistosoma mansoni thioredoxin glutathione reductase | Q962Y6 | Potency, µM (highest dose often 114 µM), for the others: top-dose activity change, negative = inhibition, actives largely listed as inhibitors | 360,000 compounds, 3% hits | AID 485364 | purified TGR, DTNB reduction, TNB absorbance 405 nm; also: potency is read from the fitted curve at half-maximal effect; % is scaled to controls: 0 for no effect and ±100 for the full control effect; nearly all actives have a fitted effect of over 60% in size
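Kinetic colorimetric format: TGR-catalysed, NADPH-driven DTNB reduction monitored via TNB absorbance. Enzyme dispensed at 20 nM; compound exposure 15 min at room temperature before reaction start.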
Pf growth 48h: P. falciparum growth inhibition at 48 hours (one generation) | AID 504832 | Potency, µM (series often up to 28.7 µM), for inactives: top-dose activity change, negative = inhibition, hits mostly inhibitors | 310,000 compounds, 5.9% hits | P. falciparum luciferase growth in erythrocytes, 48 h; also: potency is read from the fitted curve at half-maximal effect; % is scaled to controls: 0 for no effect and ±100 for the full control effect
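Growth was read as firefly luciferase luminescence after a 48 h, 37 C, 5% CO2 exposure of compounds to reporter-bearing P. falciparum cultures (0.1% parasitemia, 2% hematocrit final) in Albumax-supplemented RPMI 1640.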
Shiga inhibitor: inhibitors of Shiga toxin in Vero cells; Vero cells, Shiga toxin protein synthesis inhibition reporter; inhibition, % at 38.7 µM; 290,000 compounds, 9.2% hits; AID 2315; in the data active = inhibition mostly above about 28%, no sharp cut-off; inactive = mostly below about 43%; also: 0% is about no effect
Cycloheximide cs: counter-screen hit for Shiga toxin inhibitors, cycloheximide; 300,000 compounds, 12% hits; cell reporter, cycloheximide protein synthesis inhibition counterscreen; max response, %; in the data active = max response mostly above about 13%, no sharp cut-off; inactive = mostly below about 14%; also: read at 38.3 µM for the half of the compounds with a filed dose; 0% is about no effect
* = called active by the depositor. Shown are actives, neighbours in structure and some others; about 21% of the full set was active somewhere. Unless noted, calls follow the shape of the dose curve; as a rule, active = well fitted curve in the direction sought with a large enough effect; inconclusive = small, poorly fitted or top-dose-only effect, or another doubt; inactive = no such curve, though single readings can be large; an effect the other way counts as inactive or inconclusive.

Screening CCc1c(C)nc(SCC(=O)NNC(=O)c2ccco2)[nH]c1=O returned Pf growth 96h inconclusive, NS1 inh -1%, Sm TGR inh 11%, Pf growth 48h 13%, Shiga inhibitor 39* and Cycloheximide cs 30*.
For COc1ccc(NS(=O)(=O)c2cc3c(cc2C)N(C(C)=O)CCO3)c(OC)c1 the results were Pf growth 96h -21%, NS1 inh 3%, Sm TGR inh 7%, Pf growth 48h -18%, Shiga inhibitor 10 and Cycloheximide cs 1.
`CC(=O)N[C@@H](Cc1c[nH]c2ccccc12)C(=O)OCC(=O)NCc1ccc2c(c1)OCO2` gave Pf growth 96h 3%, Sm TGR inh 7%, Pf growth 48h 6%, Shiga inhibitor 1 and Cycloheximide cs 6.
`COC(=O)C1=CN(Cc2ccccc2)C=C(C(=O)OC)C1c1ccc(OC)c(OC)c1` gave Pf growth 96h 0%, NS1 inh 23%, Sm TGR inh 4%, Pf growth 48h inconclusive, Shiga inhibitor -8 and Cycloheximide cs -1.
`S=C(NCCc1ccc(Cl)cc1)NC1CC1` gave Pf growth 96h inconclusive, NS1 inh -8%, Sm TGR inh -19%, Pf growth 48h -14%, Shiga inhibitor 42 and Cycloheximide cs 13.
`O=C(COC(=O)c1ccc2c(c1Cl)C(=O)c1ccccc1C2=O)NC1CC1` gave Pf growth 96h inconclusive, NS1 inh -6%, Sm TGR inh -22%, Pf growth 48h -13%, Shiga inhibitor 39* and Cycloheximide cs 31*.
For Cc1ccc(N2C(=O)C3C4C=CC(CNC(=S)Nc5ccc(Cl)cc5)(O4)C3C2=O)cc1 (stereo unspecified) the results were Pf growth 96h inconclusive, NS1 inh -43%, Sm TGR inh 7.1µM*, Pf growth 48h -13%, Shiga inhibitor -2 and Cycloheximide cs 9.6*.
Cc1ccc(OCCCC(=O)Nc2sc3c(c2C(N)=O)CCC(C)C3)cc1 (stereo unspecified) was read as Sm TGR inh 1%.
For COc1ccc(C(=O)N(C)C2CCCCC2)cc1OC1CCN(C(C)C)CC1 the results were Pf growth 96h 4%, NS1 inh 6%, Sm TGR inh -3%, Pf growth 48h 5%, Shiga inhibitor -20 and Cycloheximide cs -2.
Cc1ccc(C(=O)OCn2nnc3ccccc3c2=O)cc1[N+](=O)[O-] was read as Pf growth 96h 2.6µM*, Sm TGR inh 6%, Pf growth 48h 14%, Shiga inhibitor -10 and Cycloheximide cs 8.
`Cc1ccc(-c2cc(C(F)F)n3ncc(C(=O)N4CCC5(CC4)OCCO5)c3n2)cc1` gave Pf growth 96h inconclusive, NS1 inh -4%, Sm TGR inh -1%, Shiga inhibitor -3 and Cycloheximide cs -6.
`Cc1cc(C)nc(N/N=C/c2ccc3c(c2)OCCO3)n1` gave Pf growth 96h 48%, NS1 inh -2%, Sm TGR inh 0%, Pf growth 48h 63%, Shiga inhibitor 59* and Cycloheximide cs 25*.
NCCc1ccc(S(N)(=O)=O)cc1 was read as Pf growth 96h 5%, Sm TGR inh 49%, Pf growth 48h 17%, Shiga inhibitor -10 and Cycloheximide cs 10.
Screening COc1cc(/C=N/Nc2ccc([N+](=O)[O-])cn2)cc(OC)c1O returned Pf growth 96h -3%, NS1 inh 0%, Sm TGR inh -15%, Pf growth 48h 6%, Shiga inhibitor 17 and Cycloheximide cs 25*.
NC(=O)C1CCN(c2nc(-c3cc4ccccc4o3)cs2)CC1 was read as Pf growth 96h 2%, Sm TGR inh inconclusive and Pf growth 48h inconclusive.
`COc1cc2c(cc1OC)CN(C(=O)COc1ccccc1C#N)CC2` gave Pf growth 96h inconclusive, NS1 inh 3%, Sm TGR inh -3%, Pf growth 48h inconclusive, Shiga inhibitor 19 and Cycloheximide cs 22*.
O=C1C2CC=CCC2C(=O)N1c1ccc(OCC(O)Cn2nnc3ccccc32)cc1 (stereo unspecified) was read as Pf growth 96h 15µM*, NS1 inh -11%, Sm TGR inh 4%, Shiga inhibitor -9 and Cycloheximide cs -2.
Screening CCOc1ccc(OCC(=O)NCCS(=O)(=O)N2CCN(c3ccc(OC)cc3)CC2)cc1 returned Sm TGR inh 0%.
COc1cccc(NC(=O)Cn2nc(-c3ccncc3)ccc2=O)c1 was read as Sm TGR inh -7%.
`CCOC(=O)c1c(C)[nH]c(C(=O)COC(=O)CCC2CCCC2)c1C` gave NS1 inh -1%, Sm TGR inh -1%, Pf growth 48h -7%, Shiga inhibitor -18 and Cycloheximide cs -2.
Screening N[C@@H](C(=O)O)c1ccc(O)c(C(=O)O)c1 returned Shiga inhibitor 11 and Cycloheximide cs 4.
Screening COc1ccc(-c2ccc(SCC(=O)NCc3ccco3)nn2)cc1 returned Pf growth 96h 1%, NS1 inh 4%, Sm TGR inh -21%, Pf growth 48h 47%, Shiga inhibitor 57* and Cycloheximide cs 17*.
`CCOC(=O)C=C(C(=O)OCC)C(=O)OCC` gave Pf growth 96h 11%, NS1 inh 3%, Sm TGR inh 1.6µM*, Pf growth 48h 0%, Shiga inhibitor 7 and Cycloheximide cs -2.
`CC(C)(C)NC(=O)COC(=O)c1ccc(O)cc1` gave Pf growth 96h 30%, NS1 inh 8%, Sm TGR inh 0%, Pf growth 48h 32%, Shiga inhibitor 19 and Cycloheximide cs 17*.
For CCOc1cccc(N2C(=O)CC(N3CCC(C(N)=O)(N4CCCCC4)CC3)C2=O)c1 (stereo unspecified) the results were NS1 inh -47%, Sm TGR inh 45µM*, Pf growth 48h 2%, Shiga inhibitor -11 and Cycloheximide cs -4.
Screening Cc1ccccc1-c1nn(-c2ccccc2)cc1C(=O)NCC(c1ccco1)N1CCCC1 (stereo unspecified) returned Pf growth 96h -46%, Sm TGR inh 9% and Pf growth 48h inconclusive.
For CCOC(=O)CSc1nc2sc3c(c2c(=O)n1-c1ccccc1)CC(C(C)C)OC3 (stereo unspecified) the results were Sm TGR inh -6%.
For COc1ccc(C(=O)NC2CC3CCCC(C2)N3Cc2ccccc2)c(OC)c1 (stereo unspecified) the results were Pf growth 96h inconclusive, NS1 inh 7%, Sm TGR inh -4%, Pf growth 48h -7%, Shiga inhibitor -3 and Cycloheximide cs -1.
For COC(=O)C1CCN(Cc2ccc(OCCCN3CCN(c4ccc([N+](=O)[O-])cc4)CC3)cc2)CC1 the results were Pf growth 96h 10µM*, NS1 inh -6%, Sm TGR inh 5%, Pf growth 48h 2.3µM*, Shiga inhibitor 20 and Cycloheximide cs -2.
`CC(=O)c1cccc(NC(=O)c2cnn3ccccc23)c1` gave Pf growth 96h inconclusive, NS1 inh -21%, Sm TGR inh -4%, Shiga inhibitor 59* and Cycloheximide cs 89*.
CCCc1cc(F)c(S(=O)(=O)N2CCN(S(=O)(=O)c3ccc4c(c3)OCCO4)CC2)cc1F was read as Shiga inhibitor -8 and Cycloheximide cs -5.
